Measured values as given in the supplement of paper PMC6897291.

Test system: RIVA
Assay: growth inhibition by drug alone (1 - RLU/untreated control) (fraction); higher = stronger inhibition
Details: 177Lu-lilotomab satetraxetan 0 ug/ml
Experimental: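 RIVA (RI-1) ABC-DLBCL cells were pretreated or not for 18 h with 0.5 ug/ml 177Lu-lilotomab satetraxetan (600 MBq/mg), washed and seeded (3000 cells/well) on 384-well plates pre-printed with the Selleck Cambridge Cancer Compound library. Viability was read by RealTime-Glo luminescence on days 3-6 after seeding. Effect = 1 - RLU/mean RLU of the 48 untreated no-drug control wells per plate; Bliss score = (M-E)/(1-Fa).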

Row | Compound | growth inhibition by drug alone (10 nM, time (day): 3) | growth inhibition by drug alone (10 nM, time (day): 4) | growth inhibition by drug alone (10 nM, time (day): 5) | growth inhibition by drug alone (10 nM, time (day): 6) | growth inhibition by drug alone (100 nM, time (day): 3) | growth inhibition by drug alone (100 nM, time (day): 4) | growth inhibition by drug alone (100 nM, time (day): 5) | growth inhibition by drug alone (100 nM, time (day): 6)
1 | CC1=C2C[C@H]3[C@@H](CC=C4C[C@@H](O)CC[C@@]43C)[C@@H]2CC[C@]12O[C@@H]1C[C@H](C)CN[C@H]1[C@H]2C [Cyclopamine] | -0.0274 | 0.0131 | -0.0438 | -0.264 | 0.0149 | 0.0126 | -0.0321 | -0.131
2 | CC(O)(CS(=O)(=O)c1ccc(F)cc1)C(=O)Nc1ccc(C#N)c(C(F)(F)F)c1 (stereo not given) [Bicalutamide (Casodex)] | 0.121 | 0.0197 | -0.0376 | -0.206 | 0.0203 | -0.00253 | -0.0289 | -0.0827
3 | Cc1ccccc1-n1c(Cn2cnc3c(N)ncnc32)nc2cccc(C)c2c1=O | -0.0276 | -0.0854 | -0.0849 | -0.118 | 0.0893 | -0.00364 | -0.0617 | -0.104
4 | CC[C@@H](C(=O)[C@@H](C)[C@@H](O)[C@H](C)[C@@H]1O[C@@H]([C@@H](CC)C(=O)O)CC[C@@H]1C)[C@H]1O[C@]2(C=C[C@@H](O)[C@]3(CC[C@@](C)([C@H]4CC[C@](O)(CC)[C@H](C)O4)O3)O2)[C@H](C)C[C@@H]1C [Salinomycin (Procoxacin)] | 0.136 | 0.0825 | -0.0184 | -0.226 | 0.144 | 0.126 | 0.0706 | -0.0392
5 | O=C(O)c1nn(Cc2ccc(Cl)cc2Cl)c2ccccc12 [Lonidamine] | 0.0283 | 0.0585 | 0.0114 | -0.393 | -0.419 | -0.301 | -0.332 | -0.381
